Source: PubChem BioAssay AID1566 (Sanford-Burnham Center for Chemical Genomics, 2009)
Several values for one entry are separate records, joined by “and”; a condition that tells them apart may be missing. Equal entries are not always repeated. In all, about 290,000 compounds went through this assay and about 1,800 (0.62%) were called active. Rule as the data show it: active = inhibition above about 50%; inactive = the rest. Only a selection was taken, and actives are over-represented in it overall.

Test: inhibition of NOD2-driven NF-kB reporter – cell-based, luminescence, uHTS, HEK293 (AID 1566)
Settings: HEK293 NOD2/NF-kB luciferase reporter, at 4 µM, active compounds read high

| SMILES | inhibition |
| --- | --- |
| CN1/C(=C\C=C(/C#N)C(=O)Nc2ccccc2F)C(C)(C)c2ccccc21 | 23.2% (inactive) |
| Nc1ccc2c(c1)N=[N+]([O-])c1cc(N)ccc1C2 | 4.2% (inactive) |
| COc1ccc(OC)c(S(=O)(=O)N/N=C\c2ccc3c(c2)OCO3)c1 | -26.9% (inactive) |
| CC(=O)NNC(=S)NC(=O)c1cccc([N+](=O)[O-])c1 | 14.7% (inactive) |
| S=C(NCc1ccccc1)Nc1cccc2ccccc12 | 3.3% (inactive) |
| O=C(N/N=C/c1ccccc1O)C1CC(=O)N(c2ccc(Cl)cc2)C1 (configuration not stated) | 47.3% (inactive) |
| Cn1c(=O)oc2cc(S(=O)(=O)NCCC(=O)NC3CCCC3)ccc21 | -0.1% (inactive) |
| Cc1ncc(CO)c(/C=N/Nc2cccc(Cl)n2)c1O | -52.5% (inactive) |
| Cc1cc(C(C)(C)C)cc(C)c1C[n+]1ccc2ccccc2c1 | 52.3% (active) |
| CN(C)S(=O)(=O)c1ccc(C(=O)Nc2cc3c(cc2C(=O)O)OCCCO3)cc1 | 4% (inactive) |
| CCOC(=O)c1cccc(NC(=O)c2cc3ccccc3o2)c1 | -97.4% (inactive) |
| Cc1ccc(C(=O)NNC(=O)c2ccc(NC(=O)C(C)(C)C)cc2)cc1 | 8.3% (inactive) |
| COc1ccc(N(Cc2cc3cc(OC)ccc3[nH]c2=O)C(=O)c2cccnc2)cc1 | 29.5% (inactive) |
| COc1ccc(-n2ncc3c(NC(C)C)ncnc32)cc1 | 13.8% (inactive) |
| COc1ccccc1NC1=C(C)C(=O)CC1 | 5.8% (inactive) |
| CN(Cc1ccccc1)C(=O)[C@H]1CCC(=O)N1Cc1ccco1 | -2.2% (inactive) |
| O=C(N/N=C/c1ccc([N+](=O)[O-])o1)c1cc2c(ccc3ccccc32)o1 | 12.1% (inactive) |
| C=CCn1c(-c2cccn(Cc3ccccc3)c2=O)n[nH]c1=S | 15.3% (inactive) |
| CCCCn1c(N)c(N(CC(C)C)C(=O)c2cccc(S(=O)(=O)N3CCCCCC3)c2)c(=O)[nH]c1=O | 0.1% (inactive) |
| COc1ccc(-n2ncc3c(N4CCC(C(N)=O)CC4)ncnc32)cc1 | -46.4% (inactive) |
| COCCN=C1NN=C(c2cc(C)n(CC3CCCO3)c2C)CS1 (configuration not stated) | 19.4% (inactive) |

| SMILES | inhibition |
| --- | --- |
| Cc1cccnc1CCNC(=O)c1ccc(OC2CCN(Cc3ccccn3)CC2)cc1 | 2.1% (inactive) |
| CCCc1nc2ccccc2c(=O)n1CCc1ccccc1 | -5.9% (inactive) |
| O=C(NCc1cccc(C(F)(F)F)c1)C1CC(c2c(Cl)cccc2Cl)=NO1 (configuration not stated) | -28.5% (inactive) |
| CCC1c2ccc(C)n2CCN1C(=O)Nc1cc(Cl)ccc1OC (configuration not stated) | 13.8% (inactive) |
| Cc1cc(=O)[nH]c(SCC(=O)Nc2ccnc3ccccc23)n1 | 26.4% (inactive) |
| CCc1c(C)sc(NC(=O)c2cc(-c3ccc(OC)c(OC)c3)on2)c1C#N | 11.3% (inactive) |
| Cc1sc(NC(=O)c2cccc([N+](=O)[O-])c2)c(C(N)=O)c1-c1ccc(C(C)(C)C)cc1 | 7.8% (inactive) |
| CCc1ccc(NC(=O)CN(C)S(=O)(=O)c2ccc3[nH]c(=O)oc3c2)cc1 | 9.7% (inactive) |
| Cc1sc2c(=O)n3c(nc2c1C(=O)NC1CCCCC1)CCCCC3 | 16.8% (inactive) |
| CCN(CC)c1nc2c(c(=O)[nH]c(=O)n2C)n1Cc1ccccc1Cl | 5.7% (inactive) |
| COc1ccc(CC(=O)Nc2ccc3c(c2)CCC3)cc1OC | 53.3% (active) |
| CCn1cc([N+](=O)[O-])c(C(=O)Nc2nc(-c3ccc(C)cc3)c(C)s2)n1 | 3% (inactive) |
| Cc1ccc(OC(=O)COc2ccccc2C)c(-n2nc3ccccc3n2)c1 | 3% (inactive) |
| CCCn1c(=O)c(C(=O)Nc2c(C)n(C)n(-c3ccccc3)c2=O)c(O)c2ccccc21 | 0.6% (inactive) |
| O=C(CCCCn1c(=O)c2ccccc2n(CC(=O)Nc2ccccc2)c1=O)NCc1ccco1 | 3.3% (inactive) |
| Cc1ccc(C(=O)Nc2cc3ccccc3oc2=O)cc1 | 69.7% (active) |
| C=CCN=C1NN=C(c2cc(C)n(CC=C)c2C)CS1 | 73.6% (active) |
| COc1ccc(NC(=O)N2CCCC(c3nc(-c4ccc(C(C)C)cc4)no3)C2)cc1 (configuration not stated) | 42.1% (inactive) |
| Cc1ccc(NC(=O)c2cc(C)n(-c3ccccc3)c2C)cc1 | 52% (active) |
| CC(C)Cc1nc(N2CCN(C(=O)c3ccco3)CC2)c(C#N)c2c1CCCC2 | 23.8% (inactive) |
| CC1(C)C2CCC1(CS(=O)(=O)NC1CCCC1)C(=O)C2 (configuration not stated) | 17.9% (inactive) |

| SMILES | inhibition |
| --- | --- |
| O=C(CC1C(=O)NCCN1Cc1ccccc1)NCCCOc1cccnc1 (configuration not stated) | 9.1% (inactive) |
| Cc1ccc(NC(=O)Nc2ccc(Cl)cc2)c(Br)c1 | -38.7% (inactive) |
| CCCn1c(=O)c(Cc2ccccc2)c(O)c2ccccc21 | 6.4% (inactive) |
| Cc1ccc(Cn2c(SC3CCOC3=O)nc3ccccc3c2=O)cc1 (configuration not stated) | -3.1% (inactive) |
| O=C(OCCN=C1NS(=O)(=O)c2ccccc21)c1ccncc1 | -0.9% (inactive) |
| C=CCN(c1ccc(C(=O)Nc2ccc(NC(C)=O)cc2)cc1)S(C)(=O)=O | 15.2% (inactive) |
| CCOc1ccccc1C(=O)OCC(=O)NCCNC(=O)COC(=O)c1ccccc1OCC | -4.3% (inactive) |
| C(=N\Nc1ccc2ccccc2n1)/c1ccc2c(c1)OCCO2 | 67.8% (active) |
| CN=c1scc(-c2ccccc2F)n1/N=C/c1ccc[nH]1 | 90.4% (active) |
| Cc1ccc(S(=O)(=O)NCc2ccc(C(=O)N3CCN(c4ccccc4)CC3)cc2)cc1 | 12.6% (inactive) |
| Cc1nnc(SCC(=O)Nc2ccc([N+](=O)[O-])cc2)n1CC1CCCO1 (configuration not stated) | 2.5% (inactive) |
| CC(C)c1ccc(C(C(=O)NC2CCCC2)N(C(=O)c2csnn2)C2CC2)cc1 (configuration not stated) | 12.1% (inactive) |
| Cc1ccc(S(=O)(=O)Nc2ccc(N3CCOCC3)cc2)cc1 | 0.3% (inactive) |
| Cc1nc2scc(C)n2c(=O)c1S(=O)(=O)Nc1ccc(N2CCOCC2)c(Cl)c1 | 51.2% (active) |
| CCN(CC)CCNC(=O)c1ccc(NC(=O)Nc2cccc3ccccc23)cc1 | -10.7% (inactive) |
| CCCCCC(C)NC(=O)c1ccoc1C (configuration not stated) | 12.6% (inactive) |
| COc1cc2ncnc(NCc3ccccc3)c2cc1OC | -17.4% (inactive) |
| O=C(O)CSc1nc2ccccc2s1 | 0.2% (inactive) and -11.4% (inactive) |
| O=C(Nc1nc2c(F)cc(F)cc2s1)c1ccccn1 | 38.3% (inactive) |
| O=C(N/N=C/c1cc([N+](=O)[O-])ccc1O)NC12CC3CC(CC(C3)C1)C2 | 64% (active) |
